This note sets out measurements from PubChem BioAssay (EPA / NIEHS).

A word on the AC50: it is the concentration at which the activity in the assay is half-maximal.

Assay [1] in a line: ATG_AP_2_CIS: Attagene CIS-FACTORIAL HepG2 Assay for human Activator Protein 2 (AP-2) (AID 2282932). The settings on record: HepG2 AP-2 cis-reporter, Attagene transcription factor profiling; actives raise or lower the signal. In short, it runs like this:
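Transiently transfected HepG2 cells are exposed to chemical for 24 h. Reporter transcripts are then measured as fluorescence following RT-PCR and capillary separation, and gain- or loss-of-signal is fitted relative to DMSO.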

Assay [2] deals with Transcription factor E2F1 (Homo sapiens) (UniProt Q01094). The assay can be described thus: ATG_E2F_CIS: Attagene CIS-FACTORIAL HepG2 Assay for human E2F Transcription Factor 1 (AID 2282935). As to conditions: HepG2 Attagene cis-reporter, E2F reporter RNA transcripts; actives raise or lower the signal. In short, it runs like this:
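Fluorescent RT-PCR products, digested with HpaI for 2 h at 37 C, are separated by capillary electrophoresis. Source RNA comes from transfected HepG2 cultures treated for 24 h.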

Assay [3] addresses Hepatocyte nuclear factor 3-beta (Homo sapiens) (UniProt Q9Y261). The assay can be described thus: ATG_FoxA2_CIS: Attagene CIS-FACTORIAL HepG2 Assay for human Forkhead box A2 (FOXA2) (AID 2282942). The settings on record: HepG2 cis-reporter transcription factor activity, 24 h; actives raise or lower the signal. Put shortly:
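Fluorescence signal of reporter cDNA fragments, separated by capillary electrophoresis, reflects endogenous transcription factor activity in transfected HepG2 after 24 h. Both increases and decreases fitted against DMSO.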

The nature of assay [4]: ATG_FoxO_CIS: Attagene CIS-FACTORIAL HepG2 Assay for human Forkhead box O (FoxO) (AID 2282943). As to conditions: HepG2 Attagene cis-reporter, FoxO element, mRNA; actives raise or lower the signal. Put shortly: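 Endogenous transcription factor activity read from multiplexed cis-promoter reporter transcripts in transiently transfected HepG2, 24 h after dosing. Reporter RNA measured via RT-PCR plus capillary electrophoresis of FAM-labeled products; gain or loss relative to DMSO.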

The target in assay [5] is Hypoxia-inducible factor 1-alpha (Homo sapiens) (UniProt Q16665). The assay can be described thus: ATG_HIF1a_CIS: Attagene CIS-FACTORIAL HepG2 Assay for human Hypoxia Inducible Factor 1 (HIF1A) (AID 2282951). As to conditions: HepG2 Attagene cis-factorial HIF1a reporter transcription; actives raise or lower the signal. Put shortly:
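Endogenous-TF cis reporter readout, human HepG2 cells, 24 h incubation; mRNA detected via RT-PCR and capillary electrophoresis fluorescence; DMSO-normalised bidirectional fitting.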

The nature of assay [6]: ATG_RORE_CIS: Attagene CIS-FACTORIAL HepG2 Assay for human RAR-related Orphan Receptor Element (RORE) (AID 2282959). As to conditions: HepG2 Attagene cis-factorial RORE reporter, mRNA; actives raise or lower the signal. Put shortly:
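Measured here: transcript induction of a cis-regulated reporter in HepG2 cells transiently transfected via FuGene 6. After 24 h, RNA was processed by RT-PCR and fluorescent capillary electrophoresis; DMSO defined baseline activity.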

The nature of assay [7]: ATG_TGFb_CIS: Attagene CIS-FACTORIAL HepG2 Assay for human Transforming Growth Factor (TGF) (AID 2282967). The settings on record: HepG2 Attagene CIS TGFb reporter, mRNA transcription; actives raise or lower the signal. In short, it runs like this:
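Readout: fluorescently labeled reporter cDNA fragments resolved by capillary electrophoresis after RT-PCR. Transfected HepG2 cells dosed for 24 h; endogenous TF activity at TGFB1-linked cis element; gain or loss fitted relative to DMSO.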

Assay [8] can be described thus: ATG_VDRE_CIS: Attagene CIS-FACTORIAL HepG2 Assay for human Vitamin D Receptor Element (VDRE) (AID 2282968). As to conditions: HepG2 VDRE cis-reporter transcription, actives raise or lower the signal. Put shortly:
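Measures endogenous factor activity through cis-element-driven reporter transcripts in transiently transfected HepG2. Cells are treated 24 h; reporter mRNA is quantified by RT-PCR and capillary electrophoresis; fitting is bidirectional.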

Assay [9] deals with X-box-binding protein 1 (Homo sapiens) (UniProt P17861). Briefly: ATG_Xbp1_CIS: Attagene CIS-FACTORIAL HepG2 Assay for human X-box Binding Protein 1 (XBP1) (AID 2282972). As to conditions: HepG2 XBP1 cis-element reporter, Attagene multiplex; actives raise or lower the signal. Put shortly:
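Human hepatoma HepG2, cis-element reporter system, 24 h treatment; mRNA quantified by RT-PCR/CE fluorescence; fit relative to DMSO.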

Assay [10] addresses Transcriptional activator Myb (Homo sapiens) (UniProt P10242). Briefly: ATG_Myb_CIS: Attagene CIS-FACTORIAL HepG2 Assay for human Myeloblastosis (Myb) Proto-Oncogene Transcription Factor (AID 2282986). As to conditions: HepG2 Attagene CIS-FACTORIAL Myb reporter transcription; actives raise or lower the signal. Put shortly:
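Multiplexed cis-reporter system in HepG2: transient transfection, 24 h treatment, mRNA readout by RT-PCR and capillary electrophoresis. Both increases and decreases are scored versus DMSO negative control.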

The target in assay [11] is Nuclear respiratory factor 1 (Homo sapiens) (UniProt Q16656). The assay can be described thus: ATG_NRF1_CIS: Attagene CIS-FACTORIAL HepG2 Assay for human Nuclear Respiratory Factor 1 (NRF1) Orphan Gene (AID 2282987). The settings on record: HepG2 NRF1 cis-element reporter, Attagene multiplex; actives raise or lower the signal. Put shortly: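 Endogenous factor activity was captured via cis-element-driven reporter transcripts in HepG2 cells. Following 24 h chemical treatment, transcripts were quantified by RT-PCR and capillary electrophoresis.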
Nuclear respiratory factor 1 (Homo sapiens), sequence (Q16656 whole entry, looked up): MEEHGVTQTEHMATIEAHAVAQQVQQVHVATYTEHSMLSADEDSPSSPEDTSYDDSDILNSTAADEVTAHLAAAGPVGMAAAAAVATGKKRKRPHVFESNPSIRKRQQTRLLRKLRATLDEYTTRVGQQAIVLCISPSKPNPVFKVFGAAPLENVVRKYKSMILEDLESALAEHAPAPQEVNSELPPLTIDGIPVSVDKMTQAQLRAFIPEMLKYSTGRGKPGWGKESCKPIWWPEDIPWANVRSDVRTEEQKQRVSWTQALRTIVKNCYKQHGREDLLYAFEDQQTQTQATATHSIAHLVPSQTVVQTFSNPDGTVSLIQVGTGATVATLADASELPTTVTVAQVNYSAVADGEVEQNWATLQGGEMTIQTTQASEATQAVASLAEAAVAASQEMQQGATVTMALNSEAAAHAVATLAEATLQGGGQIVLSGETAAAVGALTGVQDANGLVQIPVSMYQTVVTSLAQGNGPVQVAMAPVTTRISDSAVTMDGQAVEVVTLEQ

A short description of assay [12]: ATG_NFI_CIS: Attagene CIS-FACTORIAL HepG2 Assay for human Nuclear Factor I (NFI) (AID 2282989). The settings on record: HepG2 cis-regulatory reporter, NFI response element transcription; actives raise or lower the signal. In short, it runs like this:
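Read-out: reporter mRNA via RT-PCR plus capillary electrophoresis with fluorescence detection. Transiently transfected HepG2 (endogenous TF activity on cis promoters), 24 h compound exposure; gain or loss of signal fitted against DMSO.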

Assay [13] has as its target Cellular tumor antigen p53 (Homo sapiens) (UniProt P04637). The assay can be described thus: ATG_p53_CIS: Attagene CIS-FACTORIAL HepG2 Assay for human p53 Transcription Factor (AID 2282994). As to conditions: HepG2 p53 cis-element reporter, Attagene mRNA; actives raise or lower the signal. Put shortly: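 Transiently transfected HepG2 (multiple cis reporter transcription units); exposure 24 h; reporter RNA via RT-PCR, 6-FAM extension, 2 h HpaI digest at 37 C, CE detection; DMSO baseline.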

The nature of assay [14]: ATG_XTT_Cytotoxicity: Cytotoxicity Assessment in the Attagene TRANS-FACTORIAL HepG2 Assay (AID 2283584; active = hit-call score of the fitted dose curve at least 0.9, where 1 is the maximum). Put shortly: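 HepG2 cells transiently transfected with GAL4-UAS multiple reporter units, dosed 24 h; cytotoxicity read by XTT as loss of signal versus DMSO baseline.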
Assay [15] deals with Cellular tumor antigen p53 (Homo sapiens) (UniProt P04637). The assay can be described thus: TOX21_p53_BLA_p2_ratio: Tox21 HCT-116 p53 Agonism Beta-lactamase Assay, Ratio, Phase 2 (AID 2283592; active = hit-call score of the fitted dose curve at least 0.9, where 1 is the maximum). Put shortly: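 First, HCT116 reporter cells settle for 5 h at 37C. Next, DMSO compound solutions are pinned in (217-fold dilution) and left 16 h. Finally, CCF4-AM substrate is loaded 2 h at room temperature and the 460/530 nm ratio read.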
Cellular tumor antigen p53 (Homo sapiens), sequence (P04637 whole entry, looked up): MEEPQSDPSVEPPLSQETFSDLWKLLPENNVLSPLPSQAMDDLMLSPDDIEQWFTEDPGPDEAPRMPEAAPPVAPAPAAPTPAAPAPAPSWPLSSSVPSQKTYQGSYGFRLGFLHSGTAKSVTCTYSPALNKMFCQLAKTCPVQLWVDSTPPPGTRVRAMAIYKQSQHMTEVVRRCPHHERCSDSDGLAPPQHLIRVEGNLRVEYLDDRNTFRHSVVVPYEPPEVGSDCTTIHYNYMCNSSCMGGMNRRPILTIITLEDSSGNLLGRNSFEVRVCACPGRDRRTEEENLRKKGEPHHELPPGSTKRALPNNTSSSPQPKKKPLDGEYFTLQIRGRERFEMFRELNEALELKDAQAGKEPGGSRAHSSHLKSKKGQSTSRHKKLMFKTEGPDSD

A short description of assay [16]: ATG_Ets_CIS: Attagene CIS-FACTORIAL HepG2 Assay for human Erythroblast Transformation Specific (ETS) (AID 2282941). As to conditions: HepG2 ETS cis-reporter transcription, actives raise or lower the signal. In short, it runs like this: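 Multiplexed reporter transcript profiling: HepG2, 24 h treatment, total RNA to cDNA, PCR, 6-FAM labelling, HpaI cut, capillary electrophoresis. Gain- or loss-of-signal fitted against DMSO.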

Assay [17] concerns the target Myc proto-oncogene protein (Homo sapiens) (UniProt P01106). The assay can be described thus: ATG_Myc_CIS: Attagene CIS-FACTORIAL HepG2 Assay for human Myelocytomatosis (Myc) Proto-Oncogene Transcription Factor (AID 2282990). The settings on record: HepG2, Attagene cis-reporter transcription factor activity; actives raise or lower the signal. In short, it runs like this: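 After 24 h chemical treatment of HepG2 cells carrying multiplexed cis-regulated reporter constructs, reporter transcripts quantified by RT-PCR and capillary electrophoresis of fluorescent fragments. Gain or loss fitted against DMSO baseline.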

The target in assay [18] is Nuclear receptor subfamily 1 group I member 2 (Homo sapiens) (UniProt O75469). The assay can be described thus: ATG_PXR_TRANS: Attagene TRANS-FACTORIAL HepG2 Assay for human Pregnane X Receptor (PXR) (AID 2283008; active = hit-call score of the fitted dose curve at least 0.9, where 1 is the maximum). Put shortly:
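Transient HepG2 transfectants carrying multiplexed reporter transcription units; PXR activity read through a Gal4 chimera. 24 h exposure. RT-PCR/CE fluorescence; upward curve fit referenced to DMSO.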

The nature of assay [19]: ATG_M_61_CIS: Attagene CIS-FACTORIAL HepG2 Assay for M61 Transcription Factor (Internal Marker) (AID 2282937). The settings on record: HepG2 Attagene CIS-FACTORIAL M61 internal marker reporter; actives raise or lower the signal. Put shortly:
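Using transiently transfected HepG2 liver cells, reporter transcript levels were assessed 24 h post-dosing by RT-PCR and capillary electrophoresis. Changes in either direction were fitted relative to DMSO controls.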

Assay [20] is described as follows: ATG_EGR_CIS: Attagene CIS-FACTORIAL HepG2 Assay for human Early Growth Response 1 (EGR1) (AID 2282938). The settings on record: HepG2 Attagene CIS-FACTORIAL EGR reporter mRNA; actives raise or lower the signal. Put shortly: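 Fluorescent capillary-electrophoresis signal of reporter cDNA fragments serves as read-out. HepG2 cells bear transiently transfected cis-promoter reporter units and are exposed 24 h; gain- or loss-of-signal is fitted against DMSO.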

The structures appear in SMILES notation. Results filed as inconclusive are left out. Active and inactive are the calls of the source. The calls were made as follows, unless noted: active = hit-call score of the fitted dose curve at least 0.9, where 1 is the maximum; inactive = score below 0.9.

Myc proto-oncogene protein (Homo sapiens), sequence (P01106 whole entry, looked up, the tested form may be a part): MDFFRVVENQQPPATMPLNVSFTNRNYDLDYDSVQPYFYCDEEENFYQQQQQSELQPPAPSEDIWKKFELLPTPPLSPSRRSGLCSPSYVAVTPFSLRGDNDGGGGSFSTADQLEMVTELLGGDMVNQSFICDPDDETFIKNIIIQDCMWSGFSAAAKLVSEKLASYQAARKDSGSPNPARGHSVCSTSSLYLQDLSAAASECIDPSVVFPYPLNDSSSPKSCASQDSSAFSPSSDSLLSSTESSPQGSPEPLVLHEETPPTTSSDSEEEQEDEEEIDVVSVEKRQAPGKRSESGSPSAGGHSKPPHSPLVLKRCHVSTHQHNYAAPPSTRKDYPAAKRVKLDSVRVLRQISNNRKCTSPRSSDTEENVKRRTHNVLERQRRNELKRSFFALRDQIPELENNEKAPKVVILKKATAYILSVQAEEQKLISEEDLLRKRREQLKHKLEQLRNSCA
Hypoxia-inducible factor 1-alpha (Homo sapiens), sequence (Q16665 whole entry, looked up): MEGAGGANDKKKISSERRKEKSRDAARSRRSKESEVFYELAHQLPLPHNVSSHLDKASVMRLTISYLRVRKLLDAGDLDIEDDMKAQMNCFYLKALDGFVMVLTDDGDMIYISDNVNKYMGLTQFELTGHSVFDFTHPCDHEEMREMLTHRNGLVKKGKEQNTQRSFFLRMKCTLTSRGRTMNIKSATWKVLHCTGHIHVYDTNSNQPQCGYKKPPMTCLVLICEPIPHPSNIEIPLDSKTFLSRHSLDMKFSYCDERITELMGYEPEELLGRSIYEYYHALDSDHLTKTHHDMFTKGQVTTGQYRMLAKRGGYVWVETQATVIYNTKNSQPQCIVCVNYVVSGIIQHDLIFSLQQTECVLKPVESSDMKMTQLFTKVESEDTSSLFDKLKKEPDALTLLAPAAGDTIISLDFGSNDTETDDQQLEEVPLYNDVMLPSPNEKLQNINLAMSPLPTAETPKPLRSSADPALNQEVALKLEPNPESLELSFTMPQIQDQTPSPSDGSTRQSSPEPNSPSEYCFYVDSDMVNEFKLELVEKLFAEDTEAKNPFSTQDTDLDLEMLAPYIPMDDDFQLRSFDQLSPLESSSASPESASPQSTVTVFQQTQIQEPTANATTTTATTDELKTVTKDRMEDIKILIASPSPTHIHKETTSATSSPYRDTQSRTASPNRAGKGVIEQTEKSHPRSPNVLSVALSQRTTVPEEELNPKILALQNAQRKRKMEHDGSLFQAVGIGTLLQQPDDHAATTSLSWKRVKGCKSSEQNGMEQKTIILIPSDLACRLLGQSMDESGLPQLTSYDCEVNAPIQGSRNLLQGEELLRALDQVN
Nuclear receptor subfamily 1 group I member 2 (Homo sapiens), sequence (O75469 whole entry, looked up, the tested form may be a part): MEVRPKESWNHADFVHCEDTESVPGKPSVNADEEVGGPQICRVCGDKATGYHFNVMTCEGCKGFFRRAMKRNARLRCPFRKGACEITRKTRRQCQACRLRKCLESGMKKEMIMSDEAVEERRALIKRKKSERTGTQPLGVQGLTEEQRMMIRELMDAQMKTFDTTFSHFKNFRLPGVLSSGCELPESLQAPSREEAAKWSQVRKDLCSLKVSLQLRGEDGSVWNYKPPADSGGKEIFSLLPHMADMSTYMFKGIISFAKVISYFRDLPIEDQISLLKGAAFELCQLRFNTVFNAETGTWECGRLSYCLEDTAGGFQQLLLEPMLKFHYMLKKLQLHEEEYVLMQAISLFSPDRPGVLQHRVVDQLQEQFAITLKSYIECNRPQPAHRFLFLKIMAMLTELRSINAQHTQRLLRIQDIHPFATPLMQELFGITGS
Hepatocyte nuclear factor 3-beta (Homo sapiens), sequence (Q9Y261 whole entry, looked up, the tested form may be a part): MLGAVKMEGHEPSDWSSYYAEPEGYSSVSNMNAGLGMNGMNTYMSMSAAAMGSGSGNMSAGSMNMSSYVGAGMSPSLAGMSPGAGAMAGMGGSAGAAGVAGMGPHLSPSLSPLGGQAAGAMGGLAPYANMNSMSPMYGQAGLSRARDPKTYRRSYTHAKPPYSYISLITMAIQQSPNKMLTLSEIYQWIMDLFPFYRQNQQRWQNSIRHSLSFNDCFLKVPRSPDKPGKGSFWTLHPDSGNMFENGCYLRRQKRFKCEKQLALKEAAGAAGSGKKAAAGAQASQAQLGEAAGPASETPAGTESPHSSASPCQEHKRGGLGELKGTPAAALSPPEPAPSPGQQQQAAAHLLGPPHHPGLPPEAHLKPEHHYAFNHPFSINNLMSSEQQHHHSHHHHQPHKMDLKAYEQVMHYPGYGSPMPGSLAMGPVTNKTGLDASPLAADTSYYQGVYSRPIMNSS
Transcription factor E2F1 (Homo sapiens), sequence (Q01094 whole entry, looked up): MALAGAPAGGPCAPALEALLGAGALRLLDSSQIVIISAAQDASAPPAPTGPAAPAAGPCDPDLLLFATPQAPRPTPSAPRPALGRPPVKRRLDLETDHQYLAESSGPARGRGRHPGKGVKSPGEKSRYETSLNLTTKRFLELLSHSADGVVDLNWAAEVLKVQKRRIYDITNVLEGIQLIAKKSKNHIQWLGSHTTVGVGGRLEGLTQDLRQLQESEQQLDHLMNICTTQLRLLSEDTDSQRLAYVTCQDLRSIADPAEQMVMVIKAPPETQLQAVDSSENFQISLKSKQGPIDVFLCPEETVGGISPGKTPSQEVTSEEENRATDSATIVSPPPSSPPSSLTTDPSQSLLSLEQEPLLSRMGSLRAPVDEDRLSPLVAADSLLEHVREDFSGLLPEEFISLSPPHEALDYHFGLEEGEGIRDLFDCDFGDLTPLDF
X-box-binding protein 1 (Homo sapiens), sequence (P17861 whole entry, looked up): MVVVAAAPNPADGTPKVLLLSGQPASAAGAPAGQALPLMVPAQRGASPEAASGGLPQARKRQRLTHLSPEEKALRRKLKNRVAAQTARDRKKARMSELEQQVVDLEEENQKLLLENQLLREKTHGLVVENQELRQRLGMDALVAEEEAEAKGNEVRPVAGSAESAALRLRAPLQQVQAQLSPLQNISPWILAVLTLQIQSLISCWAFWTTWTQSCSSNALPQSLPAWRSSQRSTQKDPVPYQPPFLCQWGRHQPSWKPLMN
Transcriptional activator Myb (Homo sapiens), sequence (P10242 whole entry, looked up): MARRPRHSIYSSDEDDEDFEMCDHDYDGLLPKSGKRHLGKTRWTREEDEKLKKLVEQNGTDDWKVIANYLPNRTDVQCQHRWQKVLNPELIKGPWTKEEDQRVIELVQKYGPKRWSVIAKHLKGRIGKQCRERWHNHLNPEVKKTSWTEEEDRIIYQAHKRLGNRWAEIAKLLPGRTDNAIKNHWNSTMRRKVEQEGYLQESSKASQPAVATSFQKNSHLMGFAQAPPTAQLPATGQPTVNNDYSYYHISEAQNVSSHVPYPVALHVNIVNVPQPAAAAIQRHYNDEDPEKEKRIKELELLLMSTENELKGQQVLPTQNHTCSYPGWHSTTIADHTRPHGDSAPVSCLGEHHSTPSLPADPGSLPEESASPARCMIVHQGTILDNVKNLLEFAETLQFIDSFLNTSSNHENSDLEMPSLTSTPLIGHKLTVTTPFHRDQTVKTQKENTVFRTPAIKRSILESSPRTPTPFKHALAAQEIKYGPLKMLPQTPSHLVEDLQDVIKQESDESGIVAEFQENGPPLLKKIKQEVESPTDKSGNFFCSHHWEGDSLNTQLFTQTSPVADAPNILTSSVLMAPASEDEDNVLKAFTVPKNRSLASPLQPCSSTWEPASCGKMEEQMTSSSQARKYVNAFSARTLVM

Turning to `COCCCN`, the result in assay [1], in assay [2], in [3], in assay [4], in assay [5] and in [6] was inactive. Also, the compound was called inactive in assay [7], in [8], in assay [9], in [10], in [11] and in assay [12]. In addition, the compound was called inactive in [13], in assay [14] and in [15].

On to `CN(C)N=Nc1ccccc1`, for which the compound was called inactive in assay [1], in assay [16], in assay [3], in assay [4], in [5] and in assay [6]. In addition, the compound was called inactive in assay [7], in [8], in assay [9], in assay [10], in [11] and in [12]. In addition, the result in assay [17], in assay [13], in assay [18] and in assay [14] was inactive.

Regarding `CCC(C)=NO`, the result in assay [2], in [19], in assay [20], in assay [16], in assay [3] and in [4] was inactive. Besides, the outcome in assay [5], in assay [6], in assay [7], in [8], in assay [9] and in assay [10] was inactive. The compound was classed as inactive in assay [11], in [12], in [13] and in [15].

For the compound `O=C(c1ccccc1)c1ccccc1O`, the call in assay [2], in [19], in assay [20], in assay [16], in assay [3] and in assay [4] was inactive. Further, the compound was called inactive in [5], in assay [6], in assay [7], in [8], in assay [10] and in assay [11]. Also, the compound was classed as inactive in [14]. Moreover, the AC50 in [12] is 156 µM (active); in [18], 34.4 µM (active).

In the case of `CN(C)Cc1cc(C(C)(C)C)c(O)c(C(C)(C)C)c1`, the call in [2], in [19], in [20], in assay [16], in assay [3] and in assay [5] was inactive. The result in assay [6], in [7], in assay [8], in assay [10], in [11] and in assay [12] was inactive. The compound was called inactive in assay [17], in [13], in [18] and in [14].

Regarding `O=C(C(=O)c1ccccc1)c1ccccc1`, the call in assay [1], in assay [2], in assay [19], in [20], in assay [16] and in [3] was inactive. For the same compound, the compound was called inactive in assay [5], in assay [7], in [8], in assay [9], in assay [10] and in [11]. Moreover, the result in [12], in assay [17], in assay [13] and in assay [14] was inactive. In [18], the AC50 was 11.3 µM (active).

As for `O=C(O)Cc1c[nH]c2ccccc12`, the result in [1], in assay [2], in [19], in [20], in assay [16] and in [3] was inactive. In addition, the outcome in assay [4], in assay [5], in assay [6], in assay [7], in assay [8] and in assay [9] was inactive. The compound was classed as inactive in assay [10], in [11], in assay [12], in assay [17], in assay [13] and in assay [18]. In [15], the outcome was inactive.
